According to PubChem BioAssay (NCI):
The panel holds about 79,000 compounds, 15% with a hit somewhere; the sample as a whole holds those more often. Activity calls are given as the source filed them. Rule as the data show it: active = growth inhibition above about 70%; inactive = the rest.

Tests used:
[1] = NCI Yeast Anticancer Drug Screen. Data for the rad50 strain (AID 155);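 also: 0% = growth of vehicle-only cultures of the same strain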; conditions: S. cerevisiae rad50 strain growth inhibition; at 50.0 µM; hits give high values
Outline: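 Cells are treated with compound, grown, and their growth is then scored against vehicle-only cultures of the same repair-deficient yeast strain.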

[2] = NCI Yeast Anticancer Drug Screen. Data for the mec2-1 strain (AID 157); conditions: S. cerevisiae mec2-1 strain, at 50.0 µM, hits give high values
Outline: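 Growth inhibition is read against vehicle-treated controls after compound exposure of the mec2-1 yeast strain, which is defective in DNA damage repair or cell cycle control.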

[3] = NCI Yeast Anticancer Drug Screen. Data for the sgs1 mgt1 strain (AID 161);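 also: 0% = growth of cultures given vehicle only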; conditions: S. cerevisiae sgs1 mgt1 strain, at 50.0 µM, hits give high values
Outline: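 Compounds are added to genetically altered yeast, and growth is compared with cultures given vehicle alone to give percent inhibition.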

[4] = NCI Yeast Anticancer Drug Screen. Data for the cln2 rad14 strain (AID 165);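 also: 0% = growth equal to vehicle treated cultures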; conditions: S. cerevisiae cln2 rad14 strain, at 50.0 µM, hits give high values
Outline: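 Growth inhibition, relative to vehicle-treated controls, is the read-out. The test organism is a yeast strain with defined genetic alterations, cln2 rad14.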

[5] = NCI Yeast Anticancer Drug Screen. Data for the bub3 strain (AID 167); conditions: S. cerevisiae bub3 mutant strain, at 50.0 µM, hits give high values
Outline: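 Part of a panel of yeast mutants defective in DNA damage repair or cell cycle regulation. Each strain is grown with compound, and inhibition is calculated relative to solvent-treated cultures.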

[6] = NCI Yeast Anticancer Drug Screen. Data for the mlh1 rad18 strain (AID 175); conditions: S. cerevisiae mlh1 rad18 strain growth inhibition; at 50.0 µM; hits give high values
Outline: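 Cells of a genetically altered yeast strain, deficient in DNA damage repair, were treated with compound. Their growth was then compared with that of vehicle-treated cultures to give inhibition.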

Measured: growth inhibition

Cc1ccc(/C=C2/N=C(N/N=C\c3ccccc3)NC2=O)cc1
inactive: [1] -6.15% | [2] 14.9% | [3] -19.4% | [4] 1.75% | [5] -9.1% | [6] -41.1%

CCn1c2c(c3ccccc3c1=O)C(=O)c1ccccc1-2
inactive: [1] 12% | [2] 3.9% | [3] 16.8% | [4] 12.8% | [5] -3.85% | [6] -49.4%

N#Cc1nc(-c2cccc(-c3nc(C#N)c(N)o3)n2)oc1N
inactive: [1] 2.7% | [2] 13.7% | [3] -18.1% | [4] 7.9% | [5] -11.8% | [6] -58.6%

COC(=O)c1cnn2c1n[n+]([O-])c1ccccc12
inactive: [1] -36.3% | [2] -36% | [3] -33.1% | [4] 15.9% | [5] -37% | [6] -8%

CC1CC2(OC2C)C(=O)OC2CCN(C)C/C=C(/COC(=O)C1(C)O)C2=O (stereo not given)
inactive: [1] 2.3% | [2] 7.05% | [3] 20.9% | [4] 4.85% | [5] -10.8% | [6] -52%

Fc1ccc(Nc2nc(Cl)c3[nH]cnc3n2)cc1Cl
inactive: [1] 11.5% | [2] 1.45% | [3] 27.6% | [4] 7.6% | [5] 32.6% | [6] -28.7%

COC(=O)C1CCC(=O)N1CN(C(C)=O)c1cccc(O)c1 (stereo not given)
inactive: [1] 5.8% | [2] 3.3% | [3] 0.2% | [4] 9.75% | [5] -15.7% | [6] -52.3%

COc1ccccc1-c1n[nH]c(-c2ccccc2O)n1
inactive: [1] 31.7% | [2] -24.1% | [3] 27.8% | [4] -10.7% | [5] 22.9% | [6] -54.1%

Cc1cc2nn(C3CCCO3)nc2cc1C (stereo not given)
inactive: [1] -10.6% | [2] -23.5% | [3] -21.8% | [4] -15.3% | [5] -3.8% | [6] -36.4%

CCN(CC)C(=O)c1cccnc1
inactive: [1] 0.8% | [2] -46.9% | [3] -33% | [4] 14.2% | [5] -20.4% | [6] 18.6%

O=C(Nc1cccc(NC(=O)C(=O)C2CCC3=C(Sc4ccccc4N3)C2=O)n1)C(=O)C1CCC2=C(Sc3ccccc3N2)C1=O (stereo not given)
inactive: [1] 2.5% | [2] 13.8% | [3] 3% | [4] 5.2% | [5] 29.9% | [6] 1.2%

O=C1c2ccccc2-c2c1c1ccccc1c(=O)n2CCO
inactive: [2] 43.7% | [3] 60.4% | [4] 60.6% | [5] 51.9% | [6] 62.8%
active: [1] 76.8%

N#Cc1nc(C(F)(F)F)oc1N
inactive: [1] -2.6% | [2] -1% | [3] -0.95% | [4] -7.85% | [5] -3.3% | [6] -42.4%

CC1CC(=O)N(N(C)C)C(C#N)(C#N)C1(C#N)C#N (stereo not given)
inactive: [1] 24.4% | [2] 30.6% | [3] 11.2% | [4] 17.5% | [5] 0.8%
active: [6] 80.5%

COc1ccc2c(=O)c(-c3cc4c(cc3OC)OCO4)coc2c1
inactive: [1] -26.5% | [2] -30.9% | [3] -11.3% | [4] -3.1% | [5] -33.5% | [6] -56.4%

Cc1ccc(OCC2OC(n3cnc4c(Cl)nc(Cl)nc43)CC2Oc2ccc(C)cc2)cc1 (stereo not given)
inactive: [1] -20.4% | [2] -21.6% | [3] 23.1% | [4] 7.45% | [5] 27.4% | [6] -33.5%

COc1ccc(OC)c(N(CN2C(=O)CCC2C(=O)O)C(C)=O)c1 (stereo not given)
inactive: [1] 10.2% | [2] 10.2% | [3] -13.3% | [4] 1.05% | [5] -17.7% | [6] -23.3%

Cc1ccc(C)c(NC(=O)/C(=N\N)C(c2cnc3ccc([N+](=O)[O-])cc3n2)[N+](=O)[O-])c1 (stereo not given)
inactive: [1] 42.5% | [2] 27.2% | [3] 6.75% | [4] -35.2% | [5] 32.2% | [6] 28.6%

C/C(O)=C/c1nc2sc(C)c(C)c2c(=O)s1
inactive: [1] 14.4% | [2] 9.35% | [3] 9.85% | [4] 5.5% | [5] 15.2% | [6] -16.5%

CC1=CC(=O)c2ccc(C)cc2C1=O
inactive: [1] -8.9% | [2] -24.4% | [3] -6.9% | [4] -18.9% | [5] -0.4% | [6] 5.85%

C=C(C)C1CC2(C)C(C)CC(OC(=O)/C(C)=C\C)CC2C(OC(=O)/C(C)=C\C)C1O (stereo not given)
inactive: [1] 31.2% | [2] -9.65% | [3] 31.2% | [4] -9.6% | [5] -1% | [6] -12.9%

Cc1ccc(/C=N/Nc2cnccn2)s1
inactive: [1] -30.9% | [2] -25.2% | [3] -30.9% | [4] 15.2% | [5] -41.2% | [6] -9.3%

N#CCCOc1ccccc1
inactive: [1] -1.3% | [2] -26% | [3] -9.9% | [4] 15.9% | [5] -30.6% | [6] -8.5%

C=CC1=C(C)C2=NC1=CC1=NC(=C(CC)/C1=C\O)C=C1N=C3C(=C1C)C(=O)[C@H](C(=O)OC)C3=C1NC(=C2)[C@@H](C)[C@@H]1CCC(=O)O
inactive: [1] -19.7% | [2] 0.7% | [3] 4.1% | [4] 9.15% | [5] -4.35% | [6] -15.9%

CCO/C=N\C1=C(C#N)SC2=N/C(=C\c3ccc(OC)cc3)C(=O)N21
inactive: [1] -7.4% | [2] -25.1% | [3] 7.35% | [4] 6.45% | [5] -2.1% | [6] -57.8%

Cc1ccc(OC2CC(n3cnc4ncnc(Cl)c43)OC2Oc2ccc(C)cc2)cc1 (stereo not given)
inactive: [1] 21% | [2] 2.1% | [3] 13.9% | [4] 8.4% | [5] 13% | [6] -33.8%

Cc1ccc(OCC2OC(n3cnc4nc(N)nc(Cl)c43)CC2Oc2ccc(C)cc2)cc1 (stereo not given)
inactive: [1] 20.2% | [2] 28.4% | [3] 44.7% | [4] 46.5% | [5] 49.3% | [6] 2.6%

CC1OC(Oc2c(-c3cc(O)c(O)c(O)c3)oc3cc(O)cc(O)c3c2=O)C(O)C(O)C1O (stereo not given)
inactive: [1] -14.2% | [2] -16.8% | [3] -8% | [4] 9.75% | [5] -21.2% | [6] -13.6%

CSc1nc(Br)nc2ncn(C3CC(Oc4ccc(C)cc4)C(COc4ccc(C)cc4)O3)c12 (stereo not given)
inactive: [1] 16.7% | [2] 1.7% | [3] 12.4% | [4] 0.7% | [5] -3.15% | [6] -4.75%

O=C1CC(c2ccccc2)NCCCCN2CC(CN1)C(C(O)c1ccccc1)C2=O (stereo not given)
inactive: [1] -20.4% | [2] -34.8% | [3] -39.4% | [4] 8.95% | [5] -44.6% | [6] -49%

Cc1ccc(/C=N/Nc2nc3ccccc3s2)s1
inactive: [1] -24.5% | [2] -4% | [3] -9.55% | [4] 0.7% | [5] -12.1% | [6] -11.2%

CCC/C(Cl)=N/OC(=O)Nc1cccc(F)c1
inactive: [1] -2.75% | [2] -6.9% | [4] 16.6% | [5] 45% | [6] 41.5%
active: [3] 90.8%

COc1cc(Oc2c(C)c(Cl)c(OC)c(Cl)c2OC)c2c(c1Cl)COC2=O
inactive: [1] 28.5% | [2] -6.45% | [3] 15.6% | [4] 17.6% | [5] -5.75% | [6] 22.8%

CC(C)O/N=C/c1cc(NC(=S)OC(C)C)ccc1Cl
inactive: [1] 2.35% | [2] -8.75% | [3] 11.1% | [4] -4.8% | [5] -10.9% | [6] -57.5%

O=C1NC(N/N=C\C(O)C(O)C(O)C(O)CO)=N/C1=C\c1ccc(Cl)cc1 (stereo not given)
inactive: [1] 23.6% | [2] 30.6% | [3] 25.8% | [4] 26.9% | [5] 24.4% | [6] 17.6%

Clc1ccc(C2NN=C3c4ccccc4OCC32)cc1 (stereo not given)
inactive: [1] -7.85% | [2] -24.1% | [3] -3% | [4] 7.85% | [5] 1.3% | [6] 17.2%

N#CC1(C#N)C2CCCCC23OC(=N)C1(C#N)C(c1ccccc1)O3 (stereo not given)
inactive: [1] 9.3% | [2] 12.2% | [3] -22.7% | [4] -15.3% | [5] -29.9% | [6] -16.6%

COc1ccc(N=C(C)C(C)=Nc2ccc(OC)cc2)cc1
inactive: [1] -3% | [2] 3% | [3] -15.1% | [4] 14.1% | [5] 11.6% | [6] -17.7%

NC(=S)Nc1[nH]c(=S)nc2c1SC1=N/C(=C\c3ccco3)C(=O)N12
inactive: [1] 7.45% | [2] -13.6% | [3] 25.5% | [4] 18.1% | [5] 33.9% | [6] 28.2%

C=CC(COC(=O)C(C)(C)OC(C)=O)c1ccc(OC(=O)C(C)C)c(OC)c1 (stereo not given)
inactive: [1] -12.3% | [2] -2.75% | [3] 20.4% | [4] -12.3% | [5] -9% | [6] -76.1%
